Compound activity as filed in PubChem.
Shown are actives, neighbours in structure and some others; about 2.9% of the full set was active somewhere.
D3 antag – blocks the human D3 dopamine receptor; max response, negative = inhibition, %; D3R cells, DiscoveRx beta-arrestin luminescence, antagonist mode; hits give low values; actives 2.5% (n = 360,000); AID 652054; in the data active means max response below about -50%; inconclusive means no clear call, values can overlap the other calls
Target sequence (P35462 whole entry, looked up): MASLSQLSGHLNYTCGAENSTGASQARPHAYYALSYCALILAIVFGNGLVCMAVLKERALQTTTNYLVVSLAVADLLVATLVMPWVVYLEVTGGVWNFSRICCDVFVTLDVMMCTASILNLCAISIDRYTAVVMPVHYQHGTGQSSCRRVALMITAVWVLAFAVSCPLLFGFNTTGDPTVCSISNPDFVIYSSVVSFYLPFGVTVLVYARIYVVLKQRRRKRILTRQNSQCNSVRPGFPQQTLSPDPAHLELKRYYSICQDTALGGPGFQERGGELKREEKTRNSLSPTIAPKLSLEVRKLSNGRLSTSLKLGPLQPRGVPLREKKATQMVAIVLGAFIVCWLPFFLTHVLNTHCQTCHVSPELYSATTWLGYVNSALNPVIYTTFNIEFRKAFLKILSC
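Cells plated overnight at 1500 cells/well, then exposed to library compounds with dopamine controls for 90 minutes at 37 degrees C. DiscoveRx reagent added for 30–60 minutes at room temperature; luminescence read, quantitative HTS format.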
Integrin act MD – activates integrin-mediated alleviation for muscular dystrophy; alpha7betagal myoblasts, beta-gal FDG fluorescence, 48 h; Potency, µM (titrated, usually from 38.3 µM), hits mostly activators; actives 0.064% (n = 350,000); active means well fitted activation curve with a large enough effect; inconclusive means small, poorly fitted or top-dose-only effect; inactive means no such curve, though single readings can be large or run the other way; further: nearly all actives have a fitted effect of over 60% in size
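Alpha7betagal+/- myoblasts (passage 13) were plated 16-24 hr, then exposed to compounds (1:260 dilution of DMSO stock) for 48 hours at 37C. After MPER lysis, β-galactosidase reporter activity was read as FDG fluorescence (ex 480/em 540) after 30 minutes.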
D3 ag – agonists of human D3 dopamine receptor | P35462 | D3R DiscoveRx beta-arrestin cells, luminescence, 90 min | max activation, % | actives 0.58% (n = 410,000) | AID 652048; in the data active means max activation above about 30%
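Agonist-mode cell screen: cells plated at 1500/well and incubated overnight at 37 °C, then exposed to library compounds for 90 min at 37 °C. Detection reagent was added for 30–60 min at room temperature, and luminescence was read.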
Each line names hits and unclear results; the compound was inactive in the other large screens.

CCOC(=O)CN(C(=O)CSc1nnc(CNc2ccc(F)cc2)n1C)c1ccccc1	none
CN1CCCC1CCOC(C)(c1ccccc1)c1ccc(Cl)cc1 (centres undefined)	D3 antag -101.4 (no result: Integrin act MD, D3 ag)
CCN1CCN(C(=O)c2ccc3c(c2)N(Cc2ccccc2)C(=O)c2ccccc2S3(=O)=O)CC1	D3 antag -72
COc1ccc(CCNC(=O)CCCn2nc(C)c3sc4ccccc4c3c2=O)cc1OC	none (no result: D3 antag, Integrin act MD)
Cc1cccnc1N(C(=O)Nc1ccccc1)C1=NCC(C)(C)S1	none
Clc1ccc(OCCCN2CCCCC2)c(Br)c1	D3 antag -68.3
Cc1cc(N2CCCC(C(=O)Nc3cccc4ccccc34)C2)n2ncnc2n1 (centres undefined)	none
C=CS(=O)(=O)c1c2cc(OC)ccc2nc2ccc(OC)cc12	D3 antag -83
Cc1ccc(S(=O)(=O)Nc2ccc(Cl)cc2C(=O)c2ccc(F)cc2)cc1	none
CCN(CC)CCN(C(=O)c1ccc2c(c1)CCCC2)c1nc2c(C)cccc2s1	D3 antag -51.4
Cc1ccc(S(=O)(=O)Nc2ccc3nc(C)sc3c2)cc1	none
CCSc1nnc(NC(=O)[C@@H](NC(=O)c2ccccc2)C(C)C)s1	none
COc1ccc(C(=O)Oc2cccc3cccnc23)cc1[N+](=O)[O-]	D3 antag inconclusive
Cc1nn(CC(=O)NCCCN2CCN(Cc3ccccc3)CC2)c(=O)c2cc(-c3ccccc3)nn12	D3 antag -65.8
O=C1C=CC(=O)N1Cc1ccccc1	D3 antag -139.5 (no result: Integrin act MD)
O=C(Nc1cccnc1)c1cc(-c2ccccc2O)on1	none
CS(=O)(=O)c1ncc(Cl)c(C(=O)Nc2ccc(N3CCOCC3)cc2)n1	D3 antag -78
CCOC(=O)c1c(-c2ccccc2)csc1NC(=O)c1cc2ccccc2oc1=O	none
O=C(Oc1ccc(Cl)c2cccnc12)c1cccnc1	D3 antag -70
Cc1nc(CS(=O)(=O)c2ccc(Cl)cc2)cc(Sc2ccc(Cl)cc2)n1	none
CCCc1nnc(NC(=O)CCC(=O)N2CCN(CCOc3ccc(C)cc3)CC2)s1	D3 ag 70.3
Cc1cc(C)c(NC(=O)CCC(=O)N2Cc3ccccc3Oc3ncccc32)c(C)c1	none (no result: D3 antag, Integrin act MD)
COc1ccc(OC)c(NC(=O)COC(=O)C2CCCCC2)c1	none
CC1CC(C)CN(CCOc2ccc(Cl)cc2Cl)C1 (centres undefined)	D3 antag -97
CCc1nc(SCC(=O)c2ccccc2)c2ccccc2n1	none
CCN(CC)c1ccc2nc3ccccc3[n+](CC)c2c1	D3 antag -64.8
O=C(COc1ccccc1Br)NC(=O)NC1CCCC1	none
Cc1cccc(C)c1NC(=O)C1(C)CSCC(=O)N1CC(F)(F)F (centres undefined)	none (no result: Integrin act MD)
CCN(CC)S(=O)(=O)c1ccc(OC)c(NC(=O)c2ccc([N+](=O)[O-])cc2)c1	none
COc1cccc(OCCCN2CCCCC2)c1	none
Cc1ccc(CN2C(=O)C(C)Nc3ncnc(N4CCOCC4)c32)cc1 (centres undefined)	D3 antag inconclusive
CCc1ccc2oc(C(=O)NCC(c3ccc(Cl)cc3)N3CCOCC3)c(C)c2c1 (centres undefined)	none (no result: D3 antag, Integrin act MD)
OC(COCc1ccccc1)CN1CCc2ccccc2C1 (centres undefined)	D3 antag -65
COc1ccc(C(=O)NNC(=S)NC(=O)c2cccc([N+](=O)[O-])c2)cc1	none
CCN1C(=O)c2ccccc2S(=O)c2ccc(C(=O)NCCN(CC(C)C)CC(C)C)cc21 (centres undefined)	D3 antag -65
O=C(Nc1ccccc1O)c1cc2cc(Br)ccc2oc1=O	none
O=C(NNc1c(Cl)cccc1Cl)c1ccno1	none
O=C(/C(=C/c1ccc(Cl)cc1)c1nc2ccccc2[nH]1)c1ccccc1	D3 antag -75
COc1ccc(NC(=O)N2CCN(c3cccc(C(F)(F)F)c3)CC2)cc1OC	none
N#Cc1c(-c2ccccc2)[nH]c(=S)[nH]c1=O	D3 antag -60
OCCC1CN(CCCc2ccccc2)CCN1Cc1ccccc1 (centres undefined)	D3 antag -82.0
CCCCn1c(N)c(N(CCC(C)C)C(=O)C2CC(=O)N(CCc3ccc(OC)c(OC)c3)C2)c(=O)[nH]c1=O (centres undefined)	none
CSc1nc(SCC(N)=O)c2c3c(sc2n1)CN(C)CC3	D3 antag -53.7
CCOC(=O)CCCSc1nc2sc3c(c2c(=O)[nH]1)CCC3	none
CCc1ccc(Oc2coc3cc(OCC(=O)Nc4cc(C)ccc4C)ccc3c2=O)cc1	none
COC(=O)CSc1nc(N2CCOCC2)c2c(c1C#N)CC(C)(C)N(C)C2	D3 antag -53
CSc1ccc(S(=O)(=O)Nc2c(C)cccc2C)cc1	D3 antag -166.5
CC(C)CCNC(=O)CN(Cc1ccco1)C(=O)c1snc(C(N)=O)c1N	none
Cc1ccc(C(=O)NCC(=O)OCC(=O)c2ccc(C)c([N+](=O)[O-])c2)cc1	none
Cc1cc(C(C)(C)C)cc(CN2CCN(S(=O)(=O)c3cccs3)CC2)c1O	none
CC(CN1CCOCC1)OC(=O)c1ccccc1 (centres undefined)	none
CCOc1ccc(C(C)(C)C)cc1S(=O)(=O)n1nc(C)cc1C	D3 antag -50.2
O=C(CN1CCCCC1)Nc1ccc(F)c(Cl)c1	D3 antag -58.3
COc1ccc(/C=C/CN2CCN(CCc3ccccc3)C(CCO)C2)cc1 (centres undefined)	none
COc1ccc(CNC(=O)NC2CCCCC2)cc1	none
O=C(CCN1CCN(Cc2ccccc2)CC1)NNC(=O)Nc1cccc(Cl)c1	D3 antag inconclusive
NC(=S)n1[nH]c(-c2ccc([N+](=O)[O-])cc2)c(N=Nc2ccc(Cl)cc2)c1=O	none
Cc1ccc2nc(NS(=O)(=O)c3ccc(Cl)cc3)c(Nc3ccc(C(=O)O)cc3)nc2c1	none (no result: D3 antag, Integrin act MD)
CCOc1ccc(S(=O)(=O)N2CCC(C(=O)N3CCCCCC3)CC2)cc1C	none
CCN(CC(=O)Nc1ccc([N+](=O)[O-])cc1OC)c1ccccc1	D3 antag -68
COCCCNC(=O)COc1ccc(Br)cc1Cl	none
O=C(Nc1nnc(SCC(=O)N2CCCc3ccccc32)s1)c1ccc2ccccc2c1	none
CC1(c2ccccc2)NC(=O)N(CC(=O)Nc2ccc([N+](=O)[O-])cc2)C1=O (centres undefined)	none
CS(=O)(=O)NNC(=O)CN1C(=O)C2C3C=CC(C3)C2C1=O (centres undefined)	none
O=C(Cc1cccc([N+](=O)[O-])c1)Nc1ccc(C(=O)N2CCOCC2)cc1	none
C/C=C(/C)C(=O)OC(C)(C)[C@@H]1Cc2c(ccc3ccc(=O)oc23)O1	D3 antag -154
CCn1nc(C(=O)OCC(=O)N2CCc3ccccc32)c2ccccc2c1=O	none
COc1ccc2c(c1OC)C(=O)OC2CC(=O)O (centres undefined)	D3 antag -54.5
